Source: PubChem
MITF inh: MITF inhibitors, primary screen, biochemical, AlphaScreen, human; Microphthalmia-associated transcription factor (Homo sapiens), O75030; AlphaScreen MITF homodimerization, bead proximity signal; inhibition, % at 2.6 µM; 0.91% of 650,000 active; AID 1259374, 2018; in the data active means inhibition above about 50%;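 further: 0% = vehicle wells with protein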
Target sequence (O75030 whole entry, looked up): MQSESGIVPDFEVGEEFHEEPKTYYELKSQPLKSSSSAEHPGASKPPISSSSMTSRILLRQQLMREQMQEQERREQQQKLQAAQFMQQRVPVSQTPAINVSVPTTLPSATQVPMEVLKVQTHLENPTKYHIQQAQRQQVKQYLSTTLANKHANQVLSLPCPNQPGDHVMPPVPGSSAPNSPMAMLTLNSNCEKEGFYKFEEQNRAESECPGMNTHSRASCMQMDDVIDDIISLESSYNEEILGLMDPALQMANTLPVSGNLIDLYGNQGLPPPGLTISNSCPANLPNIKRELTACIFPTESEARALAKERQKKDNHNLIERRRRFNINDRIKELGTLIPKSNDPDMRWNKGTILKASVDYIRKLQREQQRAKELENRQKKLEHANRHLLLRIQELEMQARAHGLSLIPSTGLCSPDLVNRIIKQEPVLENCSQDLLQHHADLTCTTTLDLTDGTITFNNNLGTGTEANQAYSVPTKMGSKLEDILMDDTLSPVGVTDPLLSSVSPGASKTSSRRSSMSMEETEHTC
GPR151 ag: activators of human GPR151, primary screen, cell-based, PathHunter beta-arrestin, luminescence; 1% of 650,000 active; activation, % at 11.2 µM; G-protein coupled receptor 151 (Homo sapiens), Q8TDV0; AID 1508602, 2020; PathHunter beta-arrestin GPR151 cells; in the data active means activation above about 4.9%;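 further: 0% = median of compound wells and 100% = cells with positive control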
TEAD-YAP inh: TEAD-YAP interaction inhibition, primary screen, TEAD-YAP interaction inhibitor project, luminescence, HEK-TIYL cells | TEAD-Gal4/YAP UAS-luciferase luminescence | inhibition, % at 9.12 µM | 1.4% of 640,000 active; in the data active means inhibition above about 32%;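 further: 0% = median of test compound wells and 100% = reference inhibitor wells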
FBW7 activator: FBW7 E3 ligase activators, primary screen, biochemical, AlphaScreen, human; normalized activity (activation), % at 26.1 µM; AlphaScreen FBW7–phospho-cyclin E peptide binding, activator screen; 0.13% of 650,000 active; AID 1259310, 2017; F-box/WD repeat-containing protein 7 (Homo sapiens), Q969H0; in the data active means normalized activity above about 1.9%;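 further: purified mutant Fbw7 with reduced substrate affinity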
GPR151 conf act: GPR151 activators, triplicate retest, confirmation, cell-based, PathHunter beta-arrestin, luminescence | shares compounds with GPR151 ag | GPR151 PathHunter beta-arrestin cells, 90 min; % of EA-reagent control over plate median | activation, % at 11.2 µM | 6,700 tested, under 10 active | AID 1508609, 2020;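 active means mean percent activation across replicates above the confirmation screen cutoff of 4.91%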
GPR119 counter: GPR119 activators in beta-arrestin cells, counter-screen for GPR151 activator project, cell-based, PathHunter beta-arrestin, luminescence, triplicate | AID 1508611, 2020 | activation, % at 11.2 µM | shares compounds with GPR151 ag | 0.3% of 6,700 active | 90 min; 0 = compound-well median, 100 = enzyme-acceptor control;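 active means mean percent activation in the counterscreen above 29.09%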;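 further: counterscreen on off-target GPR119 to flag nonselective hits from the GPR151 activator screen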
An asterisk follows results filed as active; x = no result shown; ! = repeats disagree. Most compounds without a hit are left out; they make up all but 3.4% or so of the library.

SMILES	MITF inh	GPR151 ag	TEAD-YAP inh	FBW7 activator	GPR151 conf act	GPR119 counter
C=CCNC(=O)c1cc(I)ccc1NC(=O)c1ccc(F)cc1	20	11*	7	0	1	-5
CCC(C)NC(=O)CSc1nc2ccsc2c(=O)n1CCC(C)C (stereo unspecified)	15	0	-3	1	x	x
COC(=O)c1cccc(CN2C(=O)C(C)Sc3cc(Cl)c(OC)cc32)c1 (stereo unspecified)	8	2	4	0	x	x
O=C(CCc1nnc(-c2ccsc2)o1)N1CCCCC1CCc1ccccn1 (stereo unspecified)	11	6.5*	-21	0	1	2
CCOc1ccc(/C(O)=C2\C(=O)C(=O)N(CCCN3CCOCC3)C2c2ccccc2F)cc1C (stereo unspecified)	15	0	4	0	x	x
O=C(CC1C(=O)NCCN1Cc1ccc(F)cc1Cl)NCCc1cccnc1 (stereo unspecified)	8	2	5	0	x	x
CC1(C(=O)NC2CCCCCC2)CN(S(C)(=O)=O)CC(=O)N1c1ccc(Cl)cc1 (stereo unspecified)	0	7.7*	-3	0	-1	-12
CCC(C)(C)NC(=O)CN(C(=O)c1csnn1)c1ccc(F)c(Cl)c1	-32	-1	13	0	x	x
Cc1cc(C)cc(NC(=O)c2cnc3ccc(C)cn3c2=O)c1	-3	-1	6	0	x	x
COc1ccc2cc3c(N)c(C(=O)OC(C)C)sc3nc2c1	6	1	-6	0	x	x
COc1cc(CN2CCN(Cc3cccc(Cl)c3)CC2)cc2c1OCO2	49	-1	-7	0	x	x
O=C(c1n[nH]c(=O)c2ccccc12)N1CCCCCC1	17	5.6*	0	0	0	6
COc1ccc(C(=O)c2ccc(OC)c(OC)c2)cc1OC	1	-1	5	0	x	x
CCOc1cc2c(cc1OCC)C(c1ccc(C(F)(F)F)cc1)NCC2 (stereo unspecified)	25	0	-9	0	x	x
O=C(CCl)NC1(C(F)(F)F)Oc2ccccc2O1	6	0	-2	0	x	x
Nc1c(C(=O)Nc2ccc3c(c2)OCCO3)sc2nc(-c3cccs3)ccc12	-6	6.3*	11	0	-1	-2
CN(Cc1ccccc1)C1(O)C(=O)Nc2ccc([N+](=O)[O-])cc21 (stereo unspecified)	-4	12*	5	0	-1	10
O=C(CN1C(=O)COc2cc(S(=O)(=O)N3CCCC3)ccc21)NC1CCCCCCC1	0	7.1*	7	0	0	-9
COc1ccc(Cl)cc1NC(=O)N(C)Cc1c(C)nn(C)c1C	-15	9.6*	-21	1	1	-2
CCOc1ncccc1C(=O)NC1(C)CCS(=O)(=O)C1 (stereo unspecified)	-13	6.2*	-1	0	-1	-5
COc1ccccc1N1CCN(C2CCCN(Cc3ccncc3)C2)CC1 (stereo unspecified)	6	0	7	0	x	x
CC1(C)C=C(c2ccc(O)cc2)CC(C)(C)N1	9	5.6*	3	0	-1	-2
COCCCNc1nc2c(c(=O)n(C)c(=O)n2C)n1Cc1ccc(F)cc1	13	0	1	0	x	x
O=C(Nc1nc(SCc2ccc(F)cc2)ns1)c1cc(F)c(F)cc1Cl	-1	8.4*	27	0	0	-5
NC(CC(=O)O)c1ccc(F)c(Oc2ccccc2)c1 (stereo unspecified)	-7	2	-3	0	x	x
SMILES	MITF inh	GPR151 ag	TEAD-YAP inh	FBW7 activator	GPR151 conf act	GPR119 counter
CCOc1ccccc1N1C(=O)NC2CC1(C)Oc1c(OC)cc(Br)cc12 (stereo unspecified)	-2	1	-8	0	x	x
CC(=O)OC1CC(C)(C)N(OC(C)=O)C(C)(C)C1	-9	-2	10	1	x	x
Cc1cc2c(c(=O)o1)C(c1ccc3c(c1)OCO3)C(C#N)=C(N)O2 (stereo unspecified)	-12	1	6	0	x	x
Cc1ccc(-c2csc(NC(=O)c3ccc(S(=O)(=O)N4CCOCC4)cc3)n2)o1	1	-1	28	0	x	x
CCN(CC)S(=O)(=O)c1ccc2[nH]cc(C(=O)N3CCCC3)c(=O)c2c1	6	1	-2	0	x	x
COc1cccc(CNS(=O)(=O)c2ccc(-c3ncnc4[nH]ccc34)cc2F)c1	28	5.0*	-15	0	1	-7
Cc1ccc(C)c(NC(=O)Nc2ccc(Nc3nc(C)cc(N4CCOCC4)n3)cc2)c1	10	-1	-19	0	x	x
Nc1nnc(CC(=O)N/N=C\C=C\c2cccc([N+](=O)[O-])c2)s1	6	0	-3	0	x	x
O=C(COc1ncnc2ccc(Br)cc12)Nc1ccc(F)c([N+](=O)[O-])c1	6	5.2*	-2	0	-1	-10
Cc1onc(-c2ccccc2Cl)c1C(=O)Nc1ccc(Cl)cc1Cl	-3	2	4	0	x	x
COc1ccc(Cc2nnc3n2N(C(C)=O)C(c2ccc(F)cc2)=C(C(C)=O)S3)cc1	10	4	6	0	x	x
COc1cccc(CC2(CO)CCN(C(=O)C#Cc3ccccc3)CC2)c1	11	4	-6	0	x	x
Cc1cccc(OCC(=O)Nc2cccc(O)c2)c1	-10	5.9*	-18	0	0	-9
CC1=C(C(=O)OCC(C)C)C(c2ccc3c(c2)OCO3)NC(=O)N1 (stereo unspecified)	11	5.9*	-2	0	0	5
O=C(c1ccc2c(c1)OCO2)N1CCN(c2ccc(Cl)cc2)CC1	17	5.5*	-6	0	3	-2
CC[C@@H](C(=O)[C@@H](C)[C@@H](O)[C@H](C)[C@@H]1O[C@@H]([C@@H](CC)C(=O)O)CC[C@@H]1C)[C@H]1O[C@]2(C=C[C@@H](O)[C@]3(CC[C@@](C)([C@H]4CC[C@](O)(CC)[C@H](C)O4)O3)O2)[C@H](C)C[C@@H]1C	-4	11*!	78*!	0	0	6
COCCNC(=O)c1ccccc1NC(=O)C(C)N(c1ccc(OC)cc1)S(C)(=O)=O (stereo unspecified)	-10	6.7*	-3	0	0	-8
Cc1ccc(C(=O)Nc2ccc(F)c([N+](=O)[O-])c2)o1	17	5.4*	3	0	0	-7
Cc1ccc(-n2ncc3c(SCC(=O)Nc4ccc(C(N)=O)cc4)ncnc32)c(C)c1	3	5.3*	8	0	1	0
Cc1ccc(C2C(=O)N(C3CCCC(C)C3C)CC(=O)N2CCc2ccccc2)cc1 (stereo unspecified)	20	-1	-11	0	x	x
